# Several values for one entry are separate records, joined by “and”; a condition that tells them apart may be missing. Identical values can stand only once. Activity calls are given as the source filed them.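 Rule for the calls, unless noted: active = inhibition at or above 50% relative to wild type and mutant plate controls; inactive = inhibition below 50%.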
# Columns and labels:
# [1] = inhibitors of TNFa-induced NFkB p65 translocation, primary screen, imaging, HUVEC, MLSMR starter and 10KST1 sets (AID 438;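 active = inhibition above 20% together with a positive visual image hit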;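 note: compound added about 3h40 before a 20 min TNFalpha stimulation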;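 for inhibition: signal is the nuclear over cytoplasmic p65 intensity ratio per well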); details: HUVEC TNFa-induced p65 nuclear translocation; cell count: measured here: nuclei count (cytotoxicity indicator), at 2.08 µM unless noted; inhibition: at 2 µM, stronger effect = higher value unless noted
# [2] = inhibitors of mutant huntingtin aggregation, primary screen, imaging, exon1htt(103Q)mCFP cells, high-content imaging (AID 483;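 active = visual image review flags a hit and inhibition of aggregation exceeds 20%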;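 note: compound exposure lasted 3 days before fixation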;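 for nuclei count: percent of the per-plate median nuclei count of sample wells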); details: exon1htt(103Q)mCFP cell line, aggregate imaging, at 2 µM; inhibition of aggregation: stronger effect = higher value; nuclei count: measured here: cell count, toxicity
# [3] = inhibitors of E-selectin induction by TNFa, primary screen, imaging, HUVEC, immunofluorescence, MLSMR starter and 10KST1 sets (AID 487;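 active = visually confirmed hit in the image check and inhibition above 20%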;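 for inhibition: signal is fraction of cell area covered by stained E-selectin grains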;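 for nuclei count: 100% = median nuclei count of all wells on the same plate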); details: HUVEC TNFalpha-induced E-selectin immunofluorescence imaging, at 2 µM; inhibition: stronger effect = higher value; nuclei count: measured here: cell number, toxicity
# [4] = molecular target: Voltage-gated potassium channel subunit beta-2 (Rattus norvegicus) (UniProt P62483); assay: KvBeta enzyme negative modulators, primary screen, biochemical, NADPH fluorescence (AID 622;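 active = fluorescence slope higher than the sample average by over 3 SD, cut at about -0.22 in these data, passing the limit was not always enough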;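 note: slope of raw intensity against log time taken from 70 to 1610 s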); details: recombinant KvBeta, 4-cyanobenzaldehyde reduction, at 10 µM, stronger effect = higher value
# Voltage-gated potassium channel subunit beta-2 (Rattus norvegicus), sequence (P62483 whole entry, looked up): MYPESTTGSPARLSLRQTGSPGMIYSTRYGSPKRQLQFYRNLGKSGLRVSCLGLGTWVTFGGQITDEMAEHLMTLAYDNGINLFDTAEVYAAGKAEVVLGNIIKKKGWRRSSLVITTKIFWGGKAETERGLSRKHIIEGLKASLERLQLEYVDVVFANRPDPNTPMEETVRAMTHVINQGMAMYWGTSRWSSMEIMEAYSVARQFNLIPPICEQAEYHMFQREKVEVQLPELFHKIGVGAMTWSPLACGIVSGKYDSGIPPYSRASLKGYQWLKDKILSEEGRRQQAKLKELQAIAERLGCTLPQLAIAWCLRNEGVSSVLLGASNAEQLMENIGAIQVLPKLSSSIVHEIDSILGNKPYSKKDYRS
# [5] = molecular target: Voltage-gated potassium channel subunit beta-2 (Rattus norvegicus) (UniProt P62483); assay: KvBeta positive modulators, primary screen, biochemical, NADPH fluorescence (AID 623;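 active = NADPH fluorescence slope more negative than the mean of all samples by about 3 SD, 99.7% confidence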;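 note: fluorescence intensity change per second fitted from 20 to 320 s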); details: Recombinant KvBeta, NADPH fluorescence decrease slope, 10 min; at 10 µM; stronger effect = lower value
# [6] = molecular target: Muscarinic acetylcholine receptor M4 (Homo sapiens) (UniProt P08173); assay: compounds altering M4/GIRK thallium flux, either direction, primary screen, M4 allosteric agonist project, cell-based, HEK293 M4/GIRK, BTC-AM (AID 625;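 active = fluorescence slope after compound addition differing from the mean of all tested samples at 99.7% confidence, mostly higher but some lower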;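 note: thallium influx through GIRK channels coupled to M4 in HEK293 cells with BTC-AM dye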); details: at 10 µM, actives lie on both sides
# Muscarinic acetylcholine receptor M4 (Homo sapiens), sequence (P08173 whole entry, looked up): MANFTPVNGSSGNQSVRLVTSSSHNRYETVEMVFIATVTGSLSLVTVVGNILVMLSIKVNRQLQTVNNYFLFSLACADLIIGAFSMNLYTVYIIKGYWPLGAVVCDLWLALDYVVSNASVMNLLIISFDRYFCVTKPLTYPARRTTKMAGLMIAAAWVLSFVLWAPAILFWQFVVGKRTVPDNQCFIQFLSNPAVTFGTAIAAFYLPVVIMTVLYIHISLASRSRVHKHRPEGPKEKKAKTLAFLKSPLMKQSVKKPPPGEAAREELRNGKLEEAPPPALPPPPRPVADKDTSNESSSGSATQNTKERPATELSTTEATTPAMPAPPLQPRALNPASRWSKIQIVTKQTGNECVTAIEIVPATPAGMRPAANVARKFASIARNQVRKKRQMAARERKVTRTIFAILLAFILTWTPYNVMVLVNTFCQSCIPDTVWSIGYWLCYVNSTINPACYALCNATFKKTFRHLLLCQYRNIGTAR
# [7] = inhibitors of Sendai virus-induced IRF3 signaling, primary screen, TLR/RLR signaling modifier project, cell-based, Sendai virus stimulus, luciferase, 10K MLSCN set (AID 602276;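 active = inhibition at or above 50% at 10 µM; inactive = inhibition below 50%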;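 note: firefly luciferase from ISG56 promoter only with Renilla not read in this screen; 0% = Sendai virus plus DMSO and 100% = medium plus DMSO without virus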); details: HEK293 RL24 IRF3 luciferase reporter, at 10 µM, stronger effect = higher value
# [8] = inhibitors of poly I:C-induced TLR3 signaling, primary screen, cell-based, poly I:C stimulus, luciferase, 10K MLSCN set (AID 602277;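 active = inhibition of the reporter signal at or above 50%; inactive = inhibition below 50%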); details: HEK293-TLR3 RL24 IRF3 luciferase reporter, at 10 µM, stronger effect = higher value
# [9] = inhibitors of Chlamydomonas gravitaxis, primary screen, whole organism, Chlamydomonas reinhardtii, WT vs cilia-less mutant, absorbance, 96-well (AID 463189); details: OD600 absorbance, 2 days, at 10 µM, stronger effect = higher value;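 note: 0% = wild type cc124 cells in DMSO and 100% = ciliumless bld1 mutant cells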
# [10] = DUSP6 inhibitors restoring Erk phosphorylation by chemical complementation, primary imaging in DUSP6-transfected HeLa (AID 609;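 active = compounds giving at least 50% inhibition in the cell-based MKP-3 phosphatase rescue imaging test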;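 for inhibition: phospho-Erk level distribution per well compared with pooled transfected vehicle control wells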); details: HeLa MKP-3 transfected, phospho-Erk imaging KS statistic, at 10 µM
# [11] = molecular target: Dual specificity protein phosphatase 6 (Homo sapiens) (UniProt Q16828); assay: as above; details: HeLa MKP-3 transfected, phospho-Erk imaging KS statistic, at 10 µM, stronger effect = higher value
# Dual specificity protein phosphatase 6 (Homo sapiens), sequence (Q16828 whole entry, looked up): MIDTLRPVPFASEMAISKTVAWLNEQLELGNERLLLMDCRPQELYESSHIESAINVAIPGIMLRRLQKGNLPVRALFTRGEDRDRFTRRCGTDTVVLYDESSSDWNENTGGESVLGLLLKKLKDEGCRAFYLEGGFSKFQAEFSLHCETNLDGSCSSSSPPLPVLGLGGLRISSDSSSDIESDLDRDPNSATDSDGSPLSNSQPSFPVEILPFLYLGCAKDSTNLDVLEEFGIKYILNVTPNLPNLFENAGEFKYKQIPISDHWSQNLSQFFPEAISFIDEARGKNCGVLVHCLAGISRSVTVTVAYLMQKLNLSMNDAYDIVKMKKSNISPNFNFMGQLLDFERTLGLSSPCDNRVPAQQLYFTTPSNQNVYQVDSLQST
# [12] = inhibitors of larval lipid processing in zebrafish, primary screen, whole organism, PED6 fluorescence, gall bladder and intestine (AID 686;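 active = a full or partial loss of lipid-probe fluorescence in the fish gall bladder, intestine or both, judged by eye; inactive = no fluorescence loss, or compound toxic to the fish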;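 note: larvae 5 to 7 days old with five fish per well; signal comes from phospholipase A2 cleavage of quenched PED6 carried via bile; overnight exposure to compound and PED6 before scoring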); details: Zebrafish larvae PED6 lipid processing, fluorescence scoring
# [13] = molecular target: Alpha-2C adrenergic receptor (Homo sapiens) (UniProt P18825); assay: modulators of alpha2C/GIRK thallium flux, primary screen, cell-based, HEK293 alpha2C/GIRK1/2 (AID 624;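 active = fluorescence slope after compound addition differing from the mean of all screened samples at 99.7% confidence, in either direction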;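 note: slope of fluorescence ratio to pre-addition baseline per second over 15 to 24 s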); details: thallium flux BTC fluorescence, at 10 µM, actives lie on both sides
# Alpha-2C adrenergic receptor (Homo sapiens), sequence (P18825 whole entry, looked up): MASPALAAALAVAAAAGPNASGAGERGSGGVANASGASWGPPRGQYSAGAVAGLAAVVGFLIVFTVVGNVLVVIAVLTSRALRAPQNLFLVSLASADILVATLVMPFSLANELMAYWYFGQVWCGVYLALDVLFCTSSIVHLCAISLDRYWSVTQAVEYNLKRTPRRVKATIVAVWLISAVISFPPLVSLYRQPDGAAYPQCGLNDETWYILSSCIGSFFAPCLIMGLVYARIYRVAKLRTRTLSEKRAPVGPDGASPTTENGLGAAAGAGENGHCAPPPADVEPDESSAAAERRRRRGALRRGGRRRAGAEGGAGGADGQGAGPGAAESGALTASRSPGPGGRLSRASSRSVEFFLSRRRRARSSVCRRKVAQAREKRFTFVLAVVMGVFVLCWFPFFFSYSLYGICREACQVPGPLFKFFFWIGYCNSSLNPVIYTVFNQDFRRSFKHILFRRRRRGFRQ
# [14] = measured here: cell density z-score
# [15] = measured here: nuclear c-Myc green intensity z-score
# [16] = measured here: nuclear pErk red intensity z-score, stronger effect = higher value
structure (smiles),measurement,setting,value
CC(C)OC(=O)c1c(N)n(CC2CCCO2)c2nc3ccccc3nc12 (stereo not given),cell count,[1],470
same,inhibition,[1],-5.1% (inactive)
same,inhibition of aggregation,[2],23.6% (inactive)
same,nuclei count,[2],104%
same,inhibition,[3],-26.3% (inactive)
same,nuclei count,[3],191%
same,fluorescence slope,[4],-0.0217 (active)
same,NADPH fluorescence slope,[5],1.4e-05 (inactive)
same,fluorescence slope,[6],0.00718 (inactive)
same,inhibition,[7],9.43% (inactive)
same,inhibition,[8],13.4% (inactive)
Cc1[nH]c2c(Cl)cccc2c1CCN,cell count,[1],517
same,inhibition,[1],3.9% (inactive)
same,inhibition of aggregation,[2],1.5% (inactive)
same,nuclei count,[2],86.5%
same,inhibition,[3],-19.9% (inactive)
same,nuclei count,[3],110%
same,fluorescence slope,[4],-0.427 (inactive)
same,NADPH fluorescence slope,[5],-1.2e-05 (inactive)
same,fluorescence slope,[6],0.0063 (inactive)
same,inhibition,[7],13% (inactive)
same,inhibition,[8],18.6% (inactive)
N#Cc1ccccc1Cn1cc(C(=O)c2ccco2)c2ccccc21,cell count,[1],353
same,inhibition,[1],6% (inactive)
same,inhibition of aggregation,[2],23.1% (inactive)
same,nuclei count,[2],76.5%
same,inhibition,[3],-3.7% (inactive)
same,nuclei count,[3],80.5%
same,fluorescence slope,[4],-0.254 (inactive)
same,NADPH fluorescence slope,[5],-2.3e-05 (inactive)
same,fluorescence slope,[6],0.00586 (inactive)
same,inhibition,[7],16.6% (inactive)
same,inhibition,[8],15.1% (inactive)
Clc1cccc(N2CCNCC2)c1,inhibition,[9],1.7% (inactive)
O=P(c1ccccc1)(c1ccccc1)N1CCCCC1,inhibition,[3],-13.6% (inactive)
same,nuclei count,[3],99.1%
same,z-score,[10]; [14],-0.682
same,z-score,[10]; [15],-0.604
same,z-score,[10]; [16],-1.11
same,inhibition,[11],18.9% (inactive)
same,fluorescence slope,[4],-0.396 (inactive)
same,NADPH fluorescence slope,[5],1.4e-05 (inactive)
same,fluorescence slope,[6],0.00417 (inactive)
same,outcome,[12],inactive
same,inhibition,[9],-7.33% (inactive)
O=C(COc1ccc2ccccc2c1)N1CCN(C2CCN(Cc3ccccc3)CC2)CC1,inhibition of aggregation,[2],2.5% (inactive)
same,nuclei count,[2],75.6%
same,inhibition,[3],-123% (inactive)
same,nuclei count,[3],138%
same,z-score,[10]; [14],0.592
same,z-score,[10]; [15],-1.17
same,z-score,[10]; [16],0.865
same,inhibition,[11],1.04% (inactive)
same,fluorescence slope,[4],-0.309 (inactive)
same,NADPH fluorescence slope,[5],1.5e-05 (inactive)
same,slope,[13],0.00353 (inactive)
same,outcome,[12],inactive
same,inhibition,[9],64.5% (active)
same,inhibition,[7],8.43% (inactive)
same,inhibition,[8],-13.3% (inactive)
CCCCc1ccc(C(=O)O)nc1,inhibition,[9],-11.3% (inactive)
S=C=Nc1cccc(C2(N3CCCCC3)CCCCC2)c1,inhibition,[9],10.2% (inactive)
C=CCN1CCC23c4c5ccc(O)c4O[C@H]2C(=O)CC[C@@]3(O)C1C5 (stereo not given in full),inhibition,[9],4.89% (inactive)
N[C@H](CCCCCP(=O)(O)O)C(=O)O,inhibition,[9],-8.7% (inactive)
CC(Cc1ccc(OCC(=O)O)cc1)NCC(O)c1cccc(Cl)c1 (stereo not given),inhibition,[9],1% (inactive)
O=c1[nH]c2ccccc2n1CCCN1CCC(n2c(=O)[nH]c3cc(Cl)ccc32)CC1,inhibition of aggregation,[2],13.3% (inactive)
same,nuclei count,[2],79.8%
same,inhibition,[3],-81.4% (inactive)
same,nuclei count,[3],120%
same,z-score,[10]; [14],-1.29
same,z-score,[10]; [15],0.926
same,z-score,[10]; [16],0.563
same,inhibition,[11],12.4% (inactive)
same,fluorescence slope,[4],-0.455 (inactive)
same,NADPH fluorescence slope,[5],-4.5e-05 (inactive)
same,slope,[13],0.00301 (inactive)
same,inhibition,[9],2.96% (inactive) and 11.3% (inactive)
same,inhibition,[7],7.67% (inactive)
same,inhibition,[8],18.2% (inactive)
C[N+]1(C)CCC(OC(=O)C(c2ccccc2)c2ccccc2)CC1,inhibition,[9],-7.08% (inactive)
CC(=O)CC(C)(C)n1c[n+](C)nn1,inhibition,[3],-59% (inactive)
same,nuclei count,[3],155%
same,z-score,[10]; [14],0.619
same,z-score,[10]; [15],-0.892
same,z-score,[10]; [16],-1.39
same,inhibition,[11],-5.89% (inactive)
same,fluorescence slope,[4],-0.383 (inactive)
same,NADPH fluorescence slope,[5],-5.6e-05 (inactive)
same,fluorescence slope,[6],0.00569 (inactive)
same,outcome,[12],inactive
same,inhibition,[9],-0.884% (inactive)
COc1ccc2c(c1)c(C(=O)O)c(C)n2CC(C)C,inhibition,[3],37.7% (inactive)
same,nuclei count,[3],86.4%
same,z-score,[10]; [14],-0.228
same,z-score,[10]; [15],-1.03
same,z-score,[10]; [16],0.232
same,inhibition,[11],-2.07% (inactive)
same,fluorescence slope,[4],-0.462 (inactive)
same,NADPH fluorescence slope,[5],-3.5e-05 (inactive)
same,fluorescence slope,[6],0.00491 (inactive)
same,outcome,[12],inactive
same,inhibition,[9],36.3% (inactive)
CCCC(C)(COC(N)=O)COC(=O)NC(C)C (stereo not given),inhibition of aggregation,[2],18.2% (inactive)
same,nuclei count,[2],100%
same,inhibition,[3],0.8% (inactive)
same,nuclei count,[3],106%
same,z-score,[10]; [14],-1.69
same,z-score,[10]; [15],0.189
same,z-score,[10]; [16],-1.67
same,inhibition,[11],-0.493% (inactive)
same,fluorescence slope,[4],-0.459 (inactive)
same,NADPH fluorescence slope,[5],1.2e-05 (inactive)
same,slope,[13],0.0053 (inactive)
same,outcome,[12],inactive
same,inhibition,[9],-1.2% (inactive) and -10.3% (inactive)
same,inhibition,[7],3.15% (inactive)
same,inhibition,[8],14.5% (inactive)
CNCCc1c[nH]c2ccc(O)cc12,inhibition,[9],8.6% (inactive)
C[N+]1(C)[C@@H]2CC[C@H]1CC(OC(=O)C(CO)c1ccccc1)C2 (stereo not given in full),inhibition of aggregation,[2],-2.8% (inactive)
same,nuclei count,[2],112%
same,inhibition,[3],-82.3% (inactive) and -114% (inactive)
same,nuclei count,[3],123% and 124%
same,z-score,[10]; [14],-1.12 and 0.779
same,z-score,[10]; [15],0.388 and 0.223
same,z-score,[10]; [16],-0.779 and -1.81
same,inhibition,[11],1.48% (inactive) and 15.3% (inactive)
same,fluorescence slope,[4],-0.509 (inactive) and -0.518 (inactive)
same,NADPH fluorescence slope,[5],-2.9e-05 (inactive) and -4.5e-05 (inactive)
same,slope,[13],0.005 (inactive) and 0.00423 (inactive)
same,outcome,[12],inactive
same,inhibition,[9],30.8% (inactive) and -7.87% (inactive)
same,inhibition,[7],13.4% (inactive) and 12.2% (inactive)
same,inhibition,[8],35.7% (inactive) and 30.4% (inactive)
COc1ccc(Cc2nccc3cc(OC)c(OC)cc23)cc1OC,inhibition of aggregation,[2],-8.7% (inactive)
same,nuclei count,[2],110%
same,inhibition,[3],-204% (inactive)
same,nuclei count,[3],140%
same,z-score,[10]; [14],1.76
same,z-score,[10]; [15],-0.33
same,z-score,[10]; [16],-0.255
same,inhibition,[11],9.37% (inactive)
same,fluorescence slope,[4],-0.442 (inactive)
same,NADPH fluorescence slope,[5],-7e-05 (inactive)
same,slope,[13],0.00447 (inactive)
same,outcome,[12],inactive; toxic
same,inhibition,[9],-20% (inactive) and 8.29% (inactive)
same,inhibition,[7],-5.8% (inactive)
same,inhibition,[8],-3.94% (inactive)
C=CCN1CCC2(C)c3cc(O)ccc3CC1C2C (stereo not given),inhibition,[9],0.366% (inactive)
CCCN1CC[C@@H]2c3cc(O)ccc3CC[C@@H]21,inhibition,[9],-3.65% (inactive)

# Reference: PubChem BioAssay
